Screens as filed in PubChem BioAssay.
MazEF act – activators of E. coli MazEF toxin-antitoxin RNase, primary screen, biochemical, fluorescence, uHTS; Endoribonuclease toxin MazF (Escherichia coli (strain K12)), P0AE70; FAM/BHQ RNA-DNA oligo cleavage fluorescence, 5 h; activation, % at 20 µM; hit rate 0.32% among 350,000; in the data active = activation above about 50%
Target sequence (P0AE70 whole entry, looked up): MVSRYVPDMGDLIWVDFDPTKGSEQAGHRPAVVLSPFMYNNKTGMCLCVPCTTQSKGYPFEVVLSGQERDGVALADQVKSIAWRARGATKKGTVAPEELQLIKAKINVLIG
SSB-PriA inh – inhibitors of Klebsiella pneumoniae PriA binding to SSB C-terminal tail, primary screen, biochemical, AlphaScreen; PriA–SSB C-terminal tail interaction (Klebsiella pneumoniae); AID 1272365, 2023; hit rate 0.6% among 430,000; inhibition, % at 33 µM; AlphaScreen SSBct-PriA binding, biotinylated peptide; in the data active = inhibition mostly above about 37%, no sharp cut-off; inactive = mostly below about 20%
Vc quorum ag – inducers of Vibrio cholerae quorum light production without autoinducers, primary screen, BH1578 luxS cqsA deficient, single point. V. cholerae BH1578 lux reporter, luminescence, 6 h. activation, % at 18.7 µM. hit rate 0.16% among 350,000; in the data active = activation mostly above about 9.7%, no sharp cut-off
Mtb hypoxia inh – PubChem AID 1159583; M. tuberculosis hypoxia-regulated fluorescent reporter, fluorescence; fluorescence inhibition, % (no concentration beside the values); hit rate 0.1% among 300,000; in the data active = fluorescence inhibition mostly above about 23%, no sharp cut-off; inactive = mostly below about 17%
Numbers stand for hits; - = inactive; . = no result shown; + = active, no number. Sampled rows, rich in hits. Any-hit rate of the full collection: about 0.94%.

SMILES	MazEF act	SSB-PriA inh	Vc quorum ag	Mtb hypoxia inh
O=C([C@@H]1COc2ccccc2O1)N1CC(n2cc(-c3ccccc3)nn2)C1	.	-	.	.
CC(=O)Nc1ccc(S(=O)(=O)NCc2cc(C)oc2C)c(C)c1	.	-	.	.
C/C(=N\O)C(C)(C)Nc1ccc(Br)cc1	53.0	.	-	.
O=C1CC(c2nc3ccccc3n2CC(O)COc2ccccc2Cl)CN1Cc1ccccc1 (stereo not drawn)	.	-	.	.
CS(=O)(=O)N1CCN(c2ccc(-c3ccccn3)nn2)CC1	.	77	.	.
COc1ccc(OC)c(-c2csc(N(Cc3ccco3)C(=O)c3cccs3)n2)c1	-	-	-	-
Cn1nccc1-c1nnc(NC(=O)C2COc3ccccc3O2)o1 (stereo not drawn)	.	-	.	.
COc1ccc(Cl)cc1C(=O)NCC(c1cccc2ccccc12)N1CCOCC1 (stereo not drawn)	.	-	.	.
Cc1ccc(C(=O)c2cc(C(=O)OCc3ccccc3Cl)c3ccccn23)c(C)c1	.	-	.	.
CCc1cccc(NC(=O)CNC(=O)N2CC(=O)Nc3ccccc32)c1	-	-	-	-
COc1ccccc1-c1nnc(NC(=O)C2CCCN2S(=O)(=O)c2cccs2)o1 (stereo not drawn)	-	75	-	.
Cc1ccccc1Nc1ccc([N+](=O)[O-])c2nonc12	.	-	.	.
Cc1nc(C(=O)N2CCCC(Oc3nccnc3N(C)C)C2)cs1 (stereo not drawn)	.	-	.	.
O=C(CC12CC3CC(CC(C3)C1)C2)Nc1nc(-c2ccccn2)cs1	.	-	.	.
CCCCN1C(=O)c2cccc3c(NC(=S)NC(=O)c4ccc(F)cc4)ccc1c23	.	-	.	.
CCCCC(=O)Nc1ccc(NC(=O)c2ccc([N+](=O)[O-])cc2)cc1OC	-	-	-	-
COc1ccc(-c2csc(N(Cc3ccco3)C(=O)c3cccs3)n2)cc1	64	-	-	-
N#CSCc1ccc(O)c2ncccc12	.	111.0	.	.
CC1CCCC(=CNc2ccc3c(c2)OCO3)C1=O (stereo not drawn)	.	-	.	.
Cc1nn(-c2ccccc2)c(Cl)c1C=NNc1ccc(S(=O)(=O)Nc2ccccc2C(=O)O)cc1[N+](=O)[O-]	.	45.2	.	-
Cc1c[nH]c2cccc(OCC(CNC(C)(C)C)OC(=O)c3ccccc3)c12 (stereo not drawn)	-	49	-	-
COc1ccc(CCNc2nc(-c3ccccn3)cs2)cc1OC	-	39	-	.
Cc1cccc(CCN=c2c([N+](=O)[O-])nn(-c3ccccc3)n2O)c1	-	39.5	-	-
O=C(O)CC1SC(=NN=Cc2ccc(-c3ccc(Cl)c([N+](=O)[O-])c3)o2)NC1=O (stereo not drawn)	.	-	.	.
Cc1cccc(OCCOC(=O)C2CCN(S(=O)(=O)c3ccc(C)c(C)c3)CC2)c1	-	46.7	-	-
SMILES	MazEF act	SSB-PriA inh	Vc quorum ag	Mtb hypoxia inh
NNS(=O)(=O)c1ccc(Sc2ccccn2)c([N+](=O)[O-])c1	220.2	-	-	-
Cc1cccc(CC(=O)Nc2cc(C)nn2-c2nc(C)cc(=O)[nH]2)c1	.	51	.	.
O=[N+]([O-])c1cc(C=NN2CCCCC2)ccc1Cl	.	43	.	-
CCCN1CCCc2cc(CCNS(=O)(=O)c3cc(C)ccc3OCC)ccc21	.	71	.	.
Cc1nc2ccc([N+](=O)[O-])cc2nc1C	-	-	-	-
O=C(Cc1csc(Nc2ccc(F)cc2)n1)Nc1ccc2c(c1)OCCO2	.	-	.	.
COc1ccc(NC(=O)CSc2ccc(-c3ccccn3)nn2)cc1OC	-	72	-	-
CC(=O)c1ccc2c(c1)N(CCCN1CCC(CCO)CC1)c1ccccc1S2	-	-	-	-
CCOc1ccc(NC(=O)Cn2c(C)cc(C)c(-c3nc(-c4ccc(OC)cc4)no3)c2=O)cc1	.	-	.	.
Cc1cccc(-c2noc(CN3C(=O)COc4cc(Cl)ccc43)n2)c1	.	-	.	.
COc1ccccc1N1C(=O)S/C(=C\c2cc(C)n(C)c2C)C1=O	+	-	-	-
Oc1cc(O)cc(/C=C/c2ccc(O)c(O)c2)c1	118	-	-	.
O=C(Nc1nc(-c2ccccn2)cs1)c1ccccc1C(F)(F)F	.	88	.	.
O=C(Nc1ccc(-c2cnc3n2CCC3)cc1)Nc1cccs1	.	-	.	.
CC1CN(Cc2ccc(C(=O)Nc3nc(-c4ccccn4)cs3)cc2)CC(C)O1 (stereo not drawn)	.	114	.	.
S=C(Nc1ccccn1)c1ccccn1	-	80.6	-	.
COc1ccc(N2CCN(c3ncnc4scc(-c5ccccc5)c34)CC2)cc1	-	46	-	-
CCOC(=O)C1=C(C)N=c2sc(=Cc3ccc(OCC(=O)O)c(OC)c3)c(=O)n2C1c1ccc(OC)cc1 (stereo not drawn)	.	-	.	-
COc1ccc(S(=O)(=O)Nc2cccc(C(=O)Nc3nnc(C4=COCCO4)o3)c2)cc1	.	56	.	.
O=C(Nc1nc(-c2ccccn2)cs1)c1n[nH]c2c1CCCCC2	.	62	.	.
COc1cccc2cc(-c3cc(=O)oc4cc(-c5ccccc5)c(OCC(N)=O)cc34)oc12	.	-	.	.
COc1ccccc1NC(=O)c1cnc(SCC(=O)Nc2ccc3c(c2)OCO3)n(C)c1=O	.	-	.	.
O=C(Nc1nc(-c2ccccn2)cs1)c1ccc(Cl)s1	-	-	-	.
CCOC(=O)CSc1nc2cc(C)ccc2cc1C#N	628	-	-	-
NNc1nc(Nc2ccccc2)nc(Nc2ccccc2)n1	-	49	-	-
SMILES	MazEF act	SSB-PriA inh	Vc quorum ag	Mtb hypoxia inh
COc1ccccc1NC(=S)NCCc1c[nH]c2ccccc12	-	45	-	.
CON=Cc1ccc(Sc2ccccc2)c([N+](=O)[O-])c1	.	54.5	.	-
COc1cc(NS(C)(=O)=O)c2ncccc2c1	.	-	.	.
Cc1cc(C)c(C)c(N=Nc2nc3ccccc3n2C)c1C	-	68	-	-
O=C(C1=C(O)/C(=C/c2ccc(O)cc2)CCC1)C(F)(F)F	-	-	-	.
COc1cc(NC(=O)Nc2ccccc2)c(OC)cc1NC(=O)CN1CCCCC1	-	42	-	-
c1ccc(-c2cccc(-c3ccccn3)n2)nc1	-	104	-	-
O=C(CNC(=O)c1ccccc1)N=Nc1c(O)[nH]c2ccc([N+](=O)[O-])cc12	.	-	.	.
CCCCC(=O)Nn1cnc2c(cnn2C(C)(C)C)c1=O	.	-	.	.
O=C(Nc1nc2ccccc2s1)c1ccc(N2CCCCC2)c([N+](=O)[O-])c1	-	39	-	-
Cn1nnc2c(N3CC(C(=O)NCCC4=CCCCC4)C3)ncnc21	.	-	.	.
Nc1nc2ccc([N+](=O)[O-])c(N)c2s1	-	55	-	-
COc1ccc(NC(C)=CC(=O)c2ccccc2)cc1	.	-	.	.
COc1ccc(S(=O)(=O)Nc2ccc(C(=O)Nc3nc(-c4ccccn4)cs3)cc2)cc1	.	95	.	.
CS/C(N)=N/N=Cc1c(O)ccc2ccccc12	.	.	.	-
Cc1ccc2c(c1)c(-c1ccccc1)c(-c1ccccc1)n2CC(O)CNC1CCCC1 (stereo not drawn)	.	61.0	.	.
Cc1cccnc1Nc1nc(-c2ccccn2)cs1	-	68	-	.
O=c1c2c(-c3ccccc3)csc2nc2c3ccccc3c(NCCN3CCOCC3)nn12	-	-	-	40.7
Cc1cc(C)nc(SCc2ccc(C(=O)NN=C3CCCC3)cc2)n1	-	-	-	-
